Measurements from PubChem BioAssay AID1159580 (chemical genetic matrix, 2015).
About 2,000 (36%) of roughly 5,500 compounds were called active. Roughly 18% stayed inconclusive and do not appear here. Rule as the data show it: active = normalized growth mostly below about 0.91 (no sharp cut-off); inconclusive = no clear call, values can overlap the other calls; inactive = mostly above about 0.92. This is one part of the list.

Assay: chemical genetic growth profiling, strain panel (AID 1159580);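 also: tested at 20 µM; growth read once vehicle control cultures reached saturation at 30 °C; 1 = growth at the plate median or of vehicle wells; lower values mean less growth of the strain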
Conditions: S. cerevisiae deletion strains, growth OD

Measured: normalized growth

CN(CCOc1ccc(C[C@H](Nc2ccccc2C(=O)c2ccccc2)C(=O)O)cc1)c1ccccn1
inactive: locus YAL013W, strain DEP1, hits give low values 0.992 | locus YAL040C, strain CLN3, hits give low values 1.09 | locus YCL061C, strain MRC1 (second series), hits give low values 0.999 | locus YDR363W, strain ESC2, hits give low values 0.994 | locus YER002W, strain NOP16, hits give low values 1 | locus YGR078C, strain PAC10, hits give low values 1.02 | locus YMR263W, strain SAP30, hits give low values 1 | locus YMR307W, strain GAS1, hits give low values 0.996 | locus YNL175C, strain NOP13, hits give low values 1 | locus YNL197C, strain WHI3, hits give low values 0.994 | locus YNL224C, strain SQS1, hits give low values 0.992 | locus YOR083W, strain WHI5 (second series), hits give low values 1.1 | locus YPL055C, strain LGE1, hits give low values 1
